According to the supplement of paper PMC11732987, “Enantioselective OTUD7B fragment discovery through chemoproteomics screening and high-throughput optimisation” (Communications Chemistry, 2025):

Legend:
Assay in all cases: log2 ratio of Biotin-Ahx-Ub-VS probe labelling (fragment/DMSO); higher = less target engagement (more negative = stronger competition), active = hit call of the paper (q ≤ 0.05, log2 ratio ≤ -1)
Conditions in all cases: compound concentration: 200 uM; treatment time: 3 h
USP34 = USP34 (UniProt Q70CQ2)
USP34, sequence (Q70CQ2 whole entry, the tested form may be a part): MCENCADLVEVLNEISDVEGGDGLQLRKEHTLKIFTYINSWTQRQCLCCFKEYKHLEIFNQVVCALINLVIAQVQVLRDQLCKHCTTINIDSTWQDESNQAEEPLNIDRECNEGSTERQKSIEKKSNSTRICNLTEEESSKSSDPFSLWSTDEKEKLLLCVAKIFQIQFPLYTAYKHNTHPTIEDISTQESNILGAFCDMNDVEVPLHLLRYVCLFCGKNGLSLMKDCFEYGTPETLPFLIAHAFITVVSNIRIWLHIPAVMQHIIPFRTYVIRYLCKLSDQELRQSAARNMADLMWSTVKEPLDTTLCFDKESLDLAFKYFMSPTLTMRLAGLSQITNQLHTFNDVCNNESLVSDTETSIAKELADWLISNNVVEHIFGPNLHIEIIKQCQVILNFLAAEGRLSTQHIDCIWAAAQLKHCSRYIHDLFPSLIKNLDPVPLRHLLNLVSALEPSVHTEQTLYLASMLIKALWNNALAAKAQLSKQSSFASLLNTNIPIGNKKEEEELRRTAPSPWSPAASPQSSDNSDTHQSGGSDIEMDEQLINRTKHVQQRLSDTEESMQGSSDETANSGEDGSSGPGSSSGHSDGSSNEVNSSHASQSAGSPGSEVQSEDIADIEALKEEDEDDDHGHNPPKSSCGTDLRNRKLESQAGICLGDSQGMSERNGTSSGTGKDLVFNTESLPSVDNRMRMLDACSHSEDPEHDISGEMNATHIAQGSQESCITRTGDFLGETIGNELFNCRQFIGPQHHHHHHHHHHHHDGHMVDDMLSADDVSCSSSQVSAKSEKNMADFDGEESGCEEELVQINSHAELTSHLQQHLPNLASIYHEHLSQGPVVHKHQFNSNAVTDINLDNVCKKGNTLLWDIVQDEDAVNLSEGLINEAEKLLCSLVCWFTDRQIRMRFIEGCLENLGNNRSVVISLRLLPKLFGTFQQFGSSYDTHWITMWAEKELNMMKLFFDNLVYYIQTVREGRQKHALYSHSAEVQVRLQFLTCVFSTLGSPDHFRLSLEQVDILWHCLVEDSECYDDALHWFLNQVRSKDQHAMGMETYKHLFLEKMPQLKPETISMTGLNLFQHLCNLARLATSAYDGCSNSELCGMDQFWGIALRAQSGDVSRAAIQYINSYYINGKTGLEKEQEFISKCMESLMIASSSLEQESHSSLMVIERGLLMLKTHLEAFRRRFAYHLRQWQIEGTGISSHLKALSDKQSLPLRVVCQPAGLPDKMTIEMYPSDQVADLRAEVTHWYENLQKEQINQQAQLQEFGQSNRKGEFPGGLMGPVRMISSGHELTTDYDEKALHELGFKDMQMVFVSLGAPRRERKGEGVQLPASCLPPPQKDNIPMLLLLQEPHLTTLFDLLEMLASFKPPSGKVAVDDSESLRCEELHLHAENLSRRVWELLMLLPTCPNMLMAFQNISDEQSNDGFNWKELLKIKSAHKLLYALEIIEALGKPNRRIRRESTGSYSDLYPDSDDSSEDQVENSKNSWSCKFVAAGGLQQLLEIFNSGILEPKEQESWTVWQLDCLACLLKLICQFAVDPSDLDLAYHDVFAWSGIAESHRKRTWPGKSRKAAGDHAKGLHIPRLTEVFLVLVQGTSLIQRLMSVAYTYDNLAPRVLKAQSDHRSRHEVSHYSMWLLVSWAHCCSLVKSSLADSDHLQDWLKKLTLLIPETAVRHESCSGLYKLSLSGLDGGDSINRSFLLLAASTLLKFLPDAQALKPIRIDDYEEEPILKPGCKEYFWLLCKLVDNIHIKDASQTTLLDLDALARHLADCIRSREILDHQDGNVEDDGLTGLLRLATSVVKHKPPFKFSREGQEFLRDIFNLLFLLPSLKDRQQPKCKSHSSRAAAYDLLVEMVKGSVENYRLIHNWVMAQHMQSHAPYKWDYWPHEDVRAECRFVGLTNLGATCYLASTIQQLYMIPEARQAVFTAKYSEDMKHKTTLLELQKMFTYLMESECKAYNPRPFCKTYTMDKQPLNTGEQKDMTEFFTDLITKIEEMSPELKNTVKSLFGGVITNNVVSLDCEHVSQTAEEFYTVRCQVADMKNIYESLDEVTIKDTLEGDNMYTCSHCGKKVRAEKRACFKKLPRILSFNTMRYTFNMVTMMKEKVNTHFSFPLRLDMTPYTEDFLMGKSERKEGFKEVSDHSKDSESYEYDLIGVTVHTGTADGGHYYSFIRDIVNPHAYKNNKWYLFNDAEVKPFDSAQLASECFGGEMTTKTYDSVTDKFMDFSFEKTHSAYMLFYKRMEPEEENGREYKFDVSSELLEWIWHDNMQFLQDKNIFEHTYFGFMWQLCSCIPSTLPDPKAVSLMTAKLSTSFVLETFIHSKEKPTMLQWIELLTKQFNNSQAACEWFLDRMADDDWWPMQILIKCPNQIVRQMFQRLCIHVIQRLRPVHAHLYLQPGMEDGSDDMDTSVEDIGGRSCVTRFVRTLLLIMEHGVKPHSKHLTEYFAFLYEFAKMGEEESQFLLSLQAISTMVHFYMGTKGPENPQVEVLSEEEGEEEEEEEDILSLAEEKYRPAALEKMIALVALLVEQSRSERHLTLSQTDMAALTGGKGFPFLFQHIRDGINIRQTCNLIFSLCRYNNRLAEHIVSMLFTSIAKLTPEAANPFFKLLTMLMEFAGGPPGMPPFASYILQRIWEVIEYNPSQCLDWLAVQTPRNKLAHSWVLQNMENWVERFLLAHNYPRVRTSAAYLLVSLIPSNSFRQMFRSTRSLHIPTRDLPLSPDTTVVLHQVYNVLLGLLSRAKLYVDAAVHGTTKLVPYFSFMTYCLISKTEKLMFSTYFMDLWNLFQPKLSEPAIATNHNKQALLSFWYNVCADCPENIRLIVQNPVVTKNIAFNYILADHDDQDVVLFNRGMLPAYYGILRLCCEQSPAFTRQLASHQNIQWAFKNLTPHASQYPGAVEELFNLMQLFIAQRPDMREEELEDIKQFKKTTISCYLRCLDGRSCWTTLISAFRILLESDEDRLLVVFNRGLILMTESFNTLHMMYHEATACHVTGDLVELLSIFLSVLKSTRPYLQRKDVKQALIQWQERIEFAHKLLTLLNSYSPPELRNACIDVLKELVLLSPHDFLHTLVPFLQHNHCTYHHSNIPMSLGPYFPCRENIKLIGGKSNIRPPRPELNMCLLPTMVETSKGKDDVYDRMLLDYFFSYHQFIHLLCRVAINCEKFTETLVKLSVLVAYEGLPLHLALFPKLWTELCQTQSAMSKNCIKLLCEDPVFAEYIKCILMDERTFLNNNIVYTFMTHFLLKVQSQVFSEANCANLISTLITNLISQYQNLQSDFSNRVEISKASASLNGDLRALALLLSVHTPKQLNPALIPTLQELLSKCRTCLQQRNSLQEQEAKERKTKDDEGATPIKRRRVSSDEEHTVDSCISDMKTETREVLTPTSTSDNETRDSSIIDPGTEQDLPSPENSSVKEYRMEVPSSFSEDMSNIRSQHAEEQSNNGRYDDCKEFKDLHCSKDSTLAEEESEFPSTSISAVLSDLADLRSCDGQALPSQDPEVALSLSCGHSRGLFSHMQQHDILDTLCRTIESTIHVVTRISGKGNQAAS
Procedure, shortened: (§1)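 Average log2 ratios of fragment over vehicle were obtained by unpaired t-test from global-median-normalised Spectronaut label-free quantities. Proteins with ≥2 unique peptides were included. HEK293T lysate (495 µg per sample) was treated in triplicate with fragment at 200 µM or vehicle for 3 h, then with Biotin-Ahx-Ub-VS at 0.5 µM final for 1 h, and labelled DUBs were NeutrAvidin-enriched and run by diaPASEF LC-MS/MS.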

USP36 = target: T1, USP36 (UniProt Q9P275)
T1 sequence (whole entry): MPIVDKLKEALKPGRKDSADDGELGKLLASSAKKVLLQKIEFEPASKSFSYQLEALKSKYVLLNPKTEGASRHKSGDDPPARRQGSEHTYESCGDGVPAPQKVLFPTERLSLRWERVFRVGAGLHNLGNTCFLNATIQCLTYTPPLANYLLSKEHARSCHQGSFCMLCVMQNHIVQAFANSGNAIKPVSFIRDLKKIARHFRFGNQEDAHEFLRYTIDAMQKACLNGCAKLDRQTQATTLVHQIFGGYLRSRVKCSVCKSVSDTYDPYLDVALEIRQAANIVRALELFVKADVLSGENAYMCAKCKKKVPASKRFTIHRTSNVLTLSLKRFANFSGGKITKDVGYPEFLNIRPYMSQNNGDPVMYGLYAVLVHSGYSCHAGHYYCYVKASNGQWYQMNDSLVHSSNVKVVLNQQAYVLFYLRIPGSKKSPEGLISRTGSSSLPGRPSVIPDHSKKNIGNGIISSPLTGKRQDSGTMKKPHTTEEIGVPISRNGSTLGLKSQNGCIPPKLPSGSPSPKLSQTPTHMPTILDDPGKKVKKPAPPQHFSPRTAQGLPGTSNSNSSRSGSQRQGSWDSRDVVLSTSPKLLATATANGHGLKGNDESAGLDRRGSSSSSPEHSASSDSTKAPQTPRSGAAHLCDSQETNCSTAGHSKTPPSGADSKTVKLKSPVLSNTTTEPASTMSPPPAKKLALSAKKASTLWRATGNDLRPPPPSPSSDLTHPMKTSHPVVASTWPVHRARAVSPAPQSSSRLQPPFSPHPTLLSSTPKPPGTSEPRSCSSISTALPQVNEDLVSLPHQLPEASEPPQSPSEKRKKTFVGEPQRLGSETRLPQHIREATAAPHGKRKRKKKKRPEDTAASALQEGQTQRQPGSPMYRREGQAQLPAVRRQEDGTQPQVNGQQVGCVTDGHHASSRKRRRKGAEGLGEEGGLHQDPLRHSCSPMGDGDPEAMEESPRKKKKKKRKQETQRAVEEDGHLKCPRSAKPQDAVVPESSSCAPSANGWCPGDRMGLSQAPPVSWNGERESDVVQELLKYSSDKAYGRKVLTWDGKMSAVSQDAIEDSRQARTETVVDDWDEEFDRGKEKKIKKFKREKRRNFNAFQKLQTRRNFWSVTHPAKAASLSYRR
Procedure, shortened: as §1

USP38 = target: T2, USP38 (UniProt Q8NB14)
T2 sequence (whole entry): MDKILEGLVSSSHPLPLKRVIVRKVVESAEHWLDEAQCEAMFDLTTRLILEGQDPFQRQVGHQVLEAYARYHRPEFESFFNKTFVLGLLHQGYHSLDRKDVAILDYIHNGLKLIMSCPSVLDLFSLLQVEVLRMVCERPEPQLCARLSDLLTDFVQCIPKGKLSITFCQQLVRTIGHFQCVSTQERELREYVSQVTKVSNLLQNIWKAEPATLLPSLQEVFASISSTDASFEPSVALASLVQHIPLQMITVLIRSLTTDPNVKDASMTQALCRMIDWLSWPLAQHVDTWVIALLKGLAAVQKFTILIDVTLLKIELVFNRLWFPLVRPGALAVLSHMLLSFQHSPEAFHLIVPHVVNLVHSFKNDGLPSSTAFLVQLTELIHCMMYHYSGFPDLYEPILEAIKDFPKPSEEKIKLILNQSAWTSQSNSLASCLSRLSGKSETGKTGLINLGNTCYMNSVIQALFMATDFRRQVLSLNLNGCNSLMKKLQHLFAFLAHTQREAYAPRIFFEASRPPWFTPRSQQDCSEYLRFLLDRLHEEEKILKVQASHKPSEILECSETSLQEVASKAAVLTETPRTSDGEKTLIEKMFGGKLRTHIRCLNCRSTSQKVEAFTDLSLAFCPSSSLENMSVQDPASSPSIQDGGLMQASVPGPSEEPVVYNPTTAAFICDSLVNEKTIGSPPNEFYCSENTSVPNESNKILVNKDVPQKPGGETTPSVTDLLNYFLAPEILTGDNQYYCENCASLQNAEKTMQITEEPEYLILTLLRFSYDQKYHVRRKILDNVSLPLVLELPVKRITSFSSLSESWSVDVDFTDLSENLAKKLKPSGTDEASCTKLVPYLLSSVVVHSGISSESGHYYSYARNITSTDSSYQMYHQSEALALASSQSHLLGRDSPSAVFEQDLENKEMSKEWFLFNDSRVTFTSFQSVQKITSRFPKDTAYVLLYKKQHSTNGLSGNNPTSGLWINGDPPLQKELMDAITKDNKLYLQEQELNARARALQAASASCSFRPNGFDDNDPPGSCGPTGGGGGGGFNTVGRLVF
Procedure, shortened: as §1

USP39 = target: T3, USP39 (UniProt Q53GS9)
T3 sequence (whole entry): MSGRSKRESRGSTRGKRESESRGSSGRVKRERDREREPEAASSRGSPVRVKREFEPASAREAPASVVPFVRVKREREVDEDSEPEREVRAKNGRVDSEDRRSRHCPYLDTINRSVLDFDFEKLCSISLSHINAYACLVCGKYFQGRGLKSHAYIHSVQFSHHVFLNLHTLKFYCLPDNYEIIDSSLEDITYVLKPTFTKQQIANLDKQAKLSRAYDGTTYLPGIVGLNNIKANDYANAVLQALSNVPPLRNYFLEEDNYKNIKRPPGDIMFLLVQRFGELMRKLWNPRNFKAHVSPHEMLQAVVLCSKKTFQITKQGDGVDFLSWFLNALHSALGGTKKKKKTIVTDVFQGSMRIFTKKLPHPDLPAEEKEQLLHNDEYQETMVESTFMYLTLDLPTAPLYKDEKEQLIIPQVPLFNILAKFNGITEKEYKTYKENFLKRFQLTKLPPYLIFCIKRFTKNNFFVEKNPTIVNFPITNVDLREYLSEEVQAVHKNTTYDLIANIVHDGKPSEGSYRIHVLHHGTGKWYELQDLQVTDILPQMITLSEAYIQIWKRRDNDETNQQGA
Procedure, shortened: as §1

USP4 = target: T4, USP4 (UniProt Q13107)
T4 sequence (whole entry): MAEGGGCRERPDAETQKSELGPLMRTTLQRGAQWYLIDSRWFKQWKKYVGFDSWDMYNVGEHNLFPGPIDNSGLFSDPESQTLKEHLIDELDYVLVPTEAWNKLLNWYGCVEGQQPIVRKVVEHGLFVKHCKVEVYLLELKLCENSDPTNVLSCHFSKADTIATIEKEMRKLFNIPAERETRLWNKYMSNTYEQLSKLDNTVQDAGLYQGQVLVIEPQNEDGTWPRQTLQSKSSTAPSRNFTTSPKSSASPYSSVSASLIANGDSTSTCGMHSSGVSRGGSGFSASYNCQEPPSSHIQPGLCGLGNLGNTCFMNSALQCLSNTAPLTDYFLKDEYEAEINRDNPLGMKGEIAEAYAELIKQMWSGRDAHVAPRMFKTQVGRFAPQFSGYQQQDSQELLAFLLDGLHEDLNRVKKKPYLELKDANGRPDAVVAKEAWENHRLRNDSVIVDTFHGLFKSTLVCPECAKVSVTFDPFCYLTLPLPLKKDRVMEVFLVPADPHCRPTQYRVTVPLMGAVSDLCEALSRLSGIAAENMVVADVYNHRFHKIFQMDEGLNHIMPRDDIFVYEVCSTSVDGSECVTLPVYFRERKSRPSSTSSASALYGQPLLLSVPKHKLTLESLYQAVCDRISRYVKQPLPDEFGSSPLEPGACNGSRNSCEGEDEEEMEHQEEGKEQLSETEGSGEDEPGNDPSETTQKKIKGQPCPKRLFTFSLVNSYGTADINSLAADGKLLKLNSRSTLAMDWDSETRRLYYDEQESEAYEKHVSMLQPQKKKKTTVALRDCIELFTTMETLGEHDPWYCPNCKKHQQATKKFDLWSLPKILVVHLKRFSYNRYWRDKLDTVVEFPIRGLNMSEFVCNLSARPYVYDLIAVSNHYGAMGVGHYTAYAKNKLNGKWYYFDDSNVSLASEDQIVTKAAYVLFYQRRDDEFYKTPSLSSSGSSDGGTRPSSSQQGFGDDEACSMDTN
Procedure, shortened: as §1

Measured: log2 ratio of Biotin-Ahx-Ub-VS probe labelling

Cc1c(C#N)c(NC(=O)CCl)n(Cc2ccco2)c1C
inactive: USP34 -0.304 | USP36 -0.0578 | USP38 -0.297 | USP39 -0.162 | USP4 -0.372
